Activity calls are given as the source filed them. How the source made its calls: active means hit-call score of the fitted dose curve at least 0.9, where 1 is the maximum; inactive means score below 0.9.

What all share (conditions): mRNA level, 48 h; actives raise or lower the signal
Read-out in experiment [1]: growth arrest and DNA damage 45 (GADD45A), GADD45A (gene 1647)
The experiment in a line: LTEA_HepaRG_GADD45A: Life Technologies and Expression Analysis (LTEA) Assay for growth arrest and DNA damage 45 (GADD45A) using HepaRG (AID 2283458). A digest of the protocol: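 GADD45A expression was measured by TaqMan qRT-PCR against three housekeeping genes (ACTB, GAPDH, POLR2A) after 48 h treatment of HepaRG cells. Eight-point half-log series up to 100 uM in 0.5% DMSO, run in duplicate.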

Read-out in experiment [2]: Forkhead box O3 (FOXO3), FOXO3 (gene 2309)
Put plainly: LTEA_HepaRG_FOXO3: Life Technologies and Expression Analysis (LTEA) Assay for Forkhead box O3 (FOXO3) using HepaRG (AID 2283459). A digest of the protocol: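 FOXO3 transcript measured by qRT-PCR (normalized to ACTB, GAPDH, POLR2A) after 48 h exposure of HepaRG cells in serum-free induction medium. Duplicates, eight half-log concentrations up to 100 uM, 0.5% DMSO; gain or loss fitted against DMSO.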

Read-out in experiment [3]: ABC Transporter (ABCB1), ABCB1 (gene 5243)
The experiment in a line: LTEA_HepaRG_ABCB1: Life Technologies and Expression Analysis (LTEA) Assay for ABC Transporter (ABCB1) using HepaRG (AID 2283460). A digest of the protocol:
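ABCB1 transcript level measured by TaqMan qRT-PCR against three housekeeping genes after 48 h chemical exposure of differentiated HepaRG cells. Top concentration 100 uM, half-log steps, eight points, 0.5% DMSO vehicle; bidirectional fit relative to DMSO.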

Read-out in experiment [4]: growth arrest and DNA damage 45 (GADD45B), GADD45B (gene 4616)
The experiment in a line: LTEA_HepaRG_GADD45B: Life Technologies and Expression Analysis (LTEA) Assay for growth arrest and DNA damage 45 (GADD45B) using HepaRG (AID 2283461). Put shortly: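 Values are bidirectional concentration-response fits against 0.5% DMSO controls. Underlying data: qRT-PCR mRNA levels in human HepaRG liver cells treated 48 h in serum-free induction medium, eight concentrations topping at 100 uM.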

Read-out in experiment [5]: ABC Transporter (ABCC3), ABCC3 (gene 8714)
Put plainly: LTEA_HepaRG_ABCC3: Life Technologies and Expression Analysis (LTEA) Assay for ABC Transporter (ABCC3) using HepaRG (AID 2283462). Put shortly: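 Differentiated HepaRG liver cells receive test chemicals at eight concentrations (max 100 uM) for 48 h. Expression of ABCC3 is quantified by qRT-PCR against ACTB, GAPDH and POLR2A, and activity is fitted in both directions against the DMSO control.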

Read-out in experiment [6]: ABC Transporter (ABCB11), ABCB11 (gene 8647)
Put plainly: LTEA_HepaRG_ABCB11: Life Technologies and Expression Analysis (LTEA) Assay for ABC Transporter (ABCB11) using HepaRG (AID 2283463). Put shortly: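 ABCB11 transcript levels quantified by TaqMan qRT-PCR against three housekeeping genes after 48 h chemical exposure of HepaRG cultures. Concentrations up to 100 uM in half-log steps, 0.5% DMSO vehicle; both induction and suppression scored.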

Read-out in experiment [7]: ABC Transporter (ABCC2), ABCC2 (gene 1244)
Put plainly: LTEA_HepaRG_ABCC2: Life Technologies and Expression Analysis (LTEA) Assay for ABC Transporter (ABCC2) using HepaRG (AID 2283464). Put shortly:
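Gene expression of ABCC2 was determined by qRT-PCR in HepaRG cells exposed 48 h to chemicals (highest 100 uM, half-log dilutions). Activity was fitted in both directions relative to 0.5% DMSO vehicle.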

Read-out in experiment [8]: ATP-citrate lyase (ACLY), ACLY (gene 47)
Put plainly: LTEA_HepaRG_ACLY: Life Technologies and Expression Analysis (LTEA) Assay for ATP-citrate lyase (ACLY) using HepaRG (AID 2283466). Put shortly:
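ACLY mRNA quantified by qRT-PCR on Fluidigm arrays against three housekeeping genes, after 48 h chemical treatment of HepaRG cells (top concentration 100 uM, half-log steps, 0.5% DMSO vehicle). Up- or down-regulation fitted relative to DMSO.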

Read-out in experiment [9]: Peroxisomal acyl-coenzyme A oxidase 1 (ACOX1) gene, ACOX1 (gene 51)
Put plainly: LTEA_HepaRG_ACOX1: Life Technologies and Expression Analysis (LTEA) Assay for Peroxisomal acyl-coenzyme A oxidase 1 (ACOX1) gene using HepaRG (AID 2283467). Put shortly:
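ACOX1 transcript levels were quantified by TaqMan qRT-PCR against three housekeeping genes after 48 h chemical exposure of differentiated human HepaRG cells. Exposure used eight half-log steps topping at 100 uM, 0.5% DMSO vehicle, in duplicate. Bidirectional curve fits were made relative to DMSO.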

Read-out in experiment [10]: Alkaline Phosphatase, Placental (ALPP) gene, ALPP (gene 250)
Put plainly: LTEA_HepaRG_ALPP: Life Technologies and Expression Analysis (LTEA) Assay for Alkaline Phosphatase, Placental (ALPP) gene using HepaRG (AID 2283468). A digest of the protocol:
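Expression of ALPP was quantified by qRT-PCR against three housekeeping genes in human HepaRG cultures treated for 48 h with an eight-point concentration series up to 100 uM. Activity in either direction was fitted relative to 0.5% DMSO.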

Read-out in experiment [11]: Bcl-2 (BAD) gene, BAD (gene 572)
Put plainly: LTEA_HepaRG_BAD: Life Technologies and Expression Analysis (LTEA) Assay for Bcl-2 (BAD) gene using HepaRG (AID 2283469). Put shortly: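 Read-out: qRT-PCR of BAD mRNA, normalized to three housekeeping genes. Human HepaRG cultures got 48 h chemical exposure in 0.5% DMSO, duplicate eight-point half-log series topping at 100 uM. Gain or loss of signal fitted versus DMSO vehicle.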

Read-out in experiment [12]: Bcl-2 (BAX) gene, BAX (gene 581)
Put plainly: LTEA_HepaRG_BAX: Life Technologies and Expression Analysis (LTEA) Assay for Bcl-2 (BAX) gene using HepaRG (AID 2283470). Put shortly: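 Gene expression measured by Fluidigm qRT-PCR with three housekeeping genes for normalisation. HepaRG cells, plated 48 h beforehand, treated 48 h at up to 100 uM (8-point, half-log) in 0.5% DMSO. Bidirectional fitting versus DMSO.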

Read-out in experiment [13]: adenosine kinase (ADK) gene, ADK (gene 132)
The experiment in a line: LTEA_HepaRG_ADK: Life Technologies and Expression Analysis (LTEA) Assay for adenosine kinase (ADK) gene using HepaRG (AID 2283471). Put shortly:
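ADK expression quantified by qRT-PCR, normalised to three housekeeping genes, after 48 h exposure of HepaRG cells to eight concentrations (top 100 uM, half-log steps, duplicate, 0.5% DMSO). Up- or down-regulation fitted relative to vehicle.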

Read-out in experiment [14]: Alpha-fetoprotein (AFP) gene, AFP (gene 174)
Put plainly: LTEA_HepaRG_AFP: Life Technologies and Expression Analysis (LTEA) Assay for Alpha-fetoprotein (AFP) gene using HepaRG (AID 2283472). A digest of the protocol: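 AFP transcript measured by TaqMan qRT-PCR with three housekeeping genes for normalization, after 48 h chemical treatment of HepaRG cells (top 100 uM, half-log steps, 0.5% DMSO). Gain or loss fitted against vehicle.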

Read-out in a further experiment: BCL2L11 (gene 10018)
The experiment in a line: LTEA_HepaRG_BCL2L11: Life Technologies and Expression Analysis (LTEA) Assay for Bcl-2 (BCL2L11) gene using HepaRG (AID 2283473). A digest of the protocol:
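Cells were plated, cultured 48 h, switched to serum-free induction medium, then dosed in duplicate for 48 h at eight half-log concentrations up to 100 uM. Lysates underwent RNA isolation and TaqMan qRT-PCR; gain or loss versus DMSO was fitted.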

Read-out in experiment [15]: Apolipoprotein A-V (APOA5) gene, APOA5 (gene 116519)
Put plainly: LTEA_HepaRG_APOA5: Life Technologies and Expression Analysis (LTEA) Assay for Apolipoprotein A-V (APOA5) gene using HepaRG (AID 2283474). Put shortly:
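Human liver HepaRG cells are treated 48 h with test chemicals (100 uM top, half-log dilutions, 0.5% DMSO). APOA5 mRNA induction or loss is measured by qRT-PCR relative to vehicle.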

Read-out in experiment [16]: Apoptosis regulator Bcl-2 (Homo sapiens) (UniProt P10415)
Put plainly: LTEA_HepaRG_BCL2: Life Technologies and Expression Analysis (LTEA) Assay for Bcl-2 gene using HepaRG (AID 2283475). A digest of the protocol:
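qRT-PCR of BCL2 transcript, normalized to three housekeeping genes (ACTB, GAPDH, POLR2A), after 48 h chemical exposure of HepaRG cells; concentrations top 100 uM with half-log dilutions, 0.5% DMSO vehicle, duplicates; changes up or down fitted relative to vehicle.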

Read-out in experiment [17]: Bcl-2 (BID) gene, BID (gene 637)
Put plainly: LTEA_HepaRG_BID: Life Technologies and Expression Analysis (LTEA) Assay for Bcl-2 (BID) gene using HepaRG (AID 2283476). A digest of the protocol:
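Duplicate 48 h treatments of HepaRG cells in serum-free induction medium spanned 100 uM downward in half-log steps, 0.5% DMSO. Transcript change quantified by qRT-PCR against three housekeeping genes, fitted up or down versus DMSO.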

Read-out in experiment [18]: Broad substrate specificity ATP-binding cassette transporter ABCG2 (Homo sapiens) (UniProt Q9UNQ0)
The experiment in a line: LTEA_HepaRG_ABCG2: Life Technologies and Expression Analysis (LTEA) Assay for ABC Transporter (ABCG2) using HepaRG (AID 2283465). A digest of the protocol:
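ABCG2 transcript was quantified by TaqMan qRT-PCR against three housekeeping genes in HepaRG cells. Cells were treated in duplicate for 48 h across an 8-point half-log series up to 100 uM, with 0.5% DMSO vehicle. Gain or loss versus DMSO was fit.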

Read-out in the next experiment: Caspase-3 (Homo sapiens) (UniProt P42574)
Put plainly: LTEA_HepaRG_CASP3: Life Technologies and Expression Analysis (LTEA) Assay for cysteine-aspartic acid protease (CASP3) using HepaRG (AID 2283477). A digest of the protocol:
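In HepaRG liver cells dosed for 48 h at up to 100 uM (eight-point, duplicate), CASP3 expression changes are scored by qRT-PCR. Activity is fitted in both directions with 0.5% DMSO as baseline.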

Broad substrate specificity ATP-binding cassette transporter ABCG2 (Homo sapiens), sequence (Q9UNQ0 whole entry, looked up): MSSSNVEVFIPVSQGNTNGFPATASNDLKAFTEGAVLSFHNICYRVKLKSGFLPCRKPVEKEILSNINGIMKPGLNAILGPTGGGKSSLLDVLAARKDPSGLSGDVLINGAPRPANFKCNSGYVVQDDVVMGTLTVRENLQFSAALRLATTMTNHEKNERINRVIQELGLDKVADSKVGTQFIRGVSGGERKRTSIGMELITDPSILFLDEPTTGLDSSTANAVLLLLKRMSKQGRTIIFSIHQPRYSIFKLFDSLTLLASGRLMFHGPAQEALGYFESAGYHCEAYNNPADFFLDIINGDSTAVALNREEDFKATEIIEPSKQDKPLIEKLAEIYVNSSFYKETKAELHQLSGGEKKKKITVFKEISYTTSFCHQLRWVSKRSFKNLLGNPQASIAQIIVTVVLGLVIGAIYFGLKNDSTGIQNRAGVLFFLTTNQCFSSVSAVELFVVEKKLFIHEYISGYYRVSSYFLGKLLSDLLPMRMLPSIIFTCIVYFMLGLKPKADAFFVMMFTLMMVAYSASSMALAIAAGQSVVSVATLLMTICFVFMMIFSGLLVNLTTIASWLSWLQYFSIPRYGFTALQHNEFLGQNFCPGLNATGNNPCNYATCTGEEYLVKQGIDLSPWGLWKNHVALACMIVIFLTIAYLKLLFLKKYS
Apoptosis regulator Bcl-2 (Homo sapiens), sequence (P10415 whole entry, looked up): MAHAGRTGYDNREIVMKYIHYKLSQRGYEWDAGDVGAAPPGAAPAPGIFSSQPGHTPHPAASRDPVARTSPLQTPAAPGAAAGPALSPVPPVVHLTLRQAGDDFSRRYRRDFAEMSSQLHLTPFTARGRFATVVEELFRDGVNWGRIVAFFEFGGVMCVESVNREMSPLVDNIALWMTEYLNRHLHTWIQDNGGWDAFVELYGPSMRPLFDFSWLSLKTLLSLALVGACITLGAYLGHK
Caspase-3 (Homo sapiens), sequence (P42574 whole entry, looked up): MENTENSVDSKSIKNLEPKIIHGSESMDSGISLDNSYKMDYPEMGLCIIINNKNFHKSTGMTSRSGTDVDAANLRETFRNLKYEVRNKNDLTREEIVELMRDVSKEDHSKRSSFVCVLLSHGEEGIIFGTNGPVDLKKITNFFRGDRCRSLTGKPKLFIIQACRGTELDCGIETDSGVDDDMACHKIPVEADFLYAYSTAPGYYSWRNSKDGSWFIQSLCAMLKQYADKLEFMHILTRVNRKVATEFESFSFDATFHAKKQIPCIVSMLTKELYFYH

As for `CC(C)CCCCCCOC(=O)C1CCCCC1C(=O)OCCCCCCC(C)C` (centres undefined), the AC50 in [1], in experiment [10], in experiment [13], in experiment [15] and in experiment [17] was 3.16 nM (active) each time. Also, the call in experiment [2], in experiment [3], in [4], in [5], in experiment [6] and in experiment [7] was inactive. Further, the compound was classed as inactive (in experiment [8]; in experiment [9]; in [11]; in [12]; in experiment [14]; with BCL2L11 (gene 10018)). The outcome in experiment [16] was inactive.
Take `CCCCCCCCCCCCCCCCOS(=O)(=O)O`: the call in [1], in experiment [2], in [3], in [4], in experiment [5] and in [7] was inactive. Further, the outcome in experiment [18], in experiment [9], in experiment [10], in experiment [11], in [12] and in experiment [13] was inactive. In addition, the compound was classed as inactive (with BCL2L11 (gene 10018); in experiment [15]; in experiment [16]; in [17]). Further, the figures for the AC50 in [6] and in [14] were 41100 nM (active) and 41200 nM (active), respectively.
Regarding `Cn1c(=O)c2[nH]cnc2n(C)c1=O`, the outcome in experiment [1], in experiment [2], in [3], in experiment [4], in [5] and in [6] was inactive. Also, the compound was called inactive in [7], in [18], in experiment [9], in [10], in experiment [11] and in [12]. In addition, the result (in [13]; in [14]; with BCL2L11 (gene 10018); in [15]; in experiment [16]) was inactive. Further, in experiment [17], the AC50 is 312 nM (active).
With `O=S1(=O)CCCO1`, the compound was classed as inactive in [1], in experiment [2], in experiment [3], in experiment [4], in [5] and in experiment [6]. For the same compound, the result in experiment [7], in experiment [18], in experiment [8], in experiment [9], in experiment [10] and in experiment [11] was inactive. The call (in [12]; in experiment [13]; in experiment [14]; with BCL2L11 (gene 10018); in experiment [15]; in experiment [16]) was inactive. The compound was called inactive (in experiment [17]; with Caspase-3 (Homo sapiens)).

(Values after PubChem BioAssay (EPA / NIEHS).)
